Vif inh: inhibitors of HIV Vif; 340,000 compounds, 0.35% hits; inhibition, % at 7.49 µM; AID 602346; HEK293T cells, Vif self-association by quenched fluorescence, imaging, 24 h; in the data active = inhibition above about 50%, passing the limit was not always enough
FGF22 binding: binders of recombinant human FGF22 by thermal shift | activity (Tm shift, normalised), % at 9.99 µM | AID 651658 | 340,000 compounds, 1.5% hits | Q9HCT0 | SYPRO orange fluorescence; percent of sucrose octasulfate shift, DMSO zero;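 active = mean Tm shift, scaled 0 neutral to 100 positive control, at about 1.3% or above, every replicate too, limit read from the data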
Target sequence (Q9HCT0 whole entry, looked up): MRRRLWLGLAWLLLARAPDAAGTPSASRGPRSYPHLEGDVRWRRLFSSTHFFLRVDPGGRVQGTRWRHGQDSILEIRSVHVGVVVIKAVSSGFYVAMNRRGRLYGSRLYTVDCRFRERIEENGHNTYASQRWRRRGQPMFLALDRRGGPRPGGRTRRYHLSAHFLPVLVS
F508del corr: correctors of CFTR F508del function in bronchial epithelial cells; CFBE cells, YFP halide quenching; stimulated with forskolin plus potentiator P3; % fluorescence drop versus neutral controls; activity (quench increase), % at 7.58 µM; 350,000 compounds, 0.36% hits;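 active = mean added fluorescence quench of at least 8% versus neutral control, with both replicates also reaching 8%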;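 note: cells transiently co-express mutant CFTR-F508del with the halide-sensitive YFP; corrector assay measuring rescue of mutant channel to the surface after 24 h compound exposure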
Active calls of the source: *. A selection: hits, their analogues and other compounds. The true share with any hit is near 1.7%.

What do the screens show for `Cn1c(=O)c(NCCc2ccccc2)c2c3c(cccc31)C(=O)c1ccccc1-2`?
Vif inh: inactive

How did CCC(=O)N1CCc2cc(S(=O)(=O)N(C)c3ccc(OC)cc3OC)ccc21 do in these assays?
Vif inh: -9.8; FGF22 binding: 0.0; F508del corr: -1.6

What do the screens show for `CS(=O)(=O)c1ccc(Cl)c(NC(=O)CSc2nnc3n2CCCCC3)c1`?
Vif inh: 0.8; FGF22 binding: 43.8*; F508del corr: -2.5

How did Cc1cc(C)n(CCN(C)C(=O)c2cc(COc3c(F)cccc3F)on2)n1 do in these assays?
FGF22 binding: 0.0; F508del corr: 1.2

Results for CCN1C(=O)C(C)C=C(C)C=C1C (stereo not drawn) ?
FGF22 binding: 43.6*; F508del corr: 1.3

Results for COc1ccc(NC(=O)CN2CCc3ccccc3C2)c(OC)c1 ?
Vif inh: 0.6; FGF22 binding: 0.0; F508del corr: 3.0

What do the screens show for `COCC#Cc1ccc([C@H]2[C@@H](CO)N3CCCCN(C(=O)Nc4cc(F)ccc4F)C[C@@H]23)cc1`?
FGF22 binding: 0.4; F508del corr: -1.2

Results for Cc1nn(-c2ccccc2)c(C)c1C(=O)OC(C)C(=O)Nc1ccc(C(N)=O)cc1 (stereo not drawn) ?
Vif inh: -3.1; FGF22 binding: 43.0*; F508del corr: -6.1

What do the screens show for `COc1cc(/C=C/C(=O)O)cc(S(=O)(=O)Nc2ccc3cn[nH]c3c2)c1OC`?
Vif inh: 26.4; FGF22 binding: -0.1; F508del corr: 8.8*

How did Cn1cccc1CC(=O)NNC(=O)Nc1ccc(Cl)cc1 do in these assays?
Vif inh: 7.0; FGF22 binding: 44.4*; F508del corr: 0.0

What do the screens show for `Cc1cc(OCC(C)C)ccc1/C(O)=C1/C(=O)C(=O)N(Cc2cccnc2)C1c1ccncc1` (stereo not drawn)?
Vif inh: 53.9*

How did O=C(CCCSc1nc2ccccc2c(=O)[nH]1)c1ccccc1 do in these assays?
Vif inh: 51.7*; FGF22 binding: 0.1; F508del corr: 1.6

What do the screens show for `CC(C)CC#Cc1ccc2c(c1)O[C@H](CN(C)C(=O)CN(C)C)[C@H](C)CN([C@H](C)CO)S2(=O)=O`?
FGF22 binding: -0.2; F508del corr: -0.3

What do the screens show for `CCOC(=O)[C@@H]1[C@H]2COc3cc(OC)ccc3[C@H]2N2C(=O)N(c3ccc(F)cc3)C(=O)[C@@]12C`?
Vif inh: -3.8; FGF22 binding: 0.1; F508del corr: 0.5

What do the screens show for `Cc1cc(C)n(-c2ccc(C(=O)NCCCN3CCOCC3)cc2)n1`?
Vif inh: 0.1; FGF22 binding: 43.8*; F508del corr: -2.4

Results for O=C(NC(=O)c1ccc(F)cc1)Nc1nc(-c2cccs2)cc(C(F)(F)F)n1 ?
Vif inh: -15.6; FGF22 binding: 0.2; F508del corr: 1.2

Results for O=C1c2ccccc2CCC12OC2c1ccc([N+](=O)[O-])cc1 (stereo not drawn) ?
Vif inh: 7.9; FGF22 binding: 43.6*; F508del corr: 0.1

What do the screens show for `CC(C)C(C(=O)NCc1ccco1)N(CC1CCCO1)C(=O)CNS(=O)(=O)c1ccccc1` (stereo not drawn)?
Vif inh: -0.3; FGF22 binding: 43.3*; F508del corr: -2.2

Results for COCCn1c(=S)[nH]c2cc(C(=O)N3CCN(c4cccc(Cl)c4)CC3)ccc2c1=O ?
Vif inh: -2.6; FGF22 binding: -0.5; F508del corr: 0.6

Results for C[C@@H]1CN([C@@H](C)CO)C(=O)c2cc(N(C)C)ccc2O[C@@H](C)CCCCO[C@@H]1CN(C)Cc1ccncc1 ?
FGF22 binding: -1.1; F508del corr: -1.2

How did O=C(Nc1cc(F)ccc1F)N[C@H]1CC[C@H](CCn2cc(C3CC3)nn2)O[C@H]1CO do in these assays?
FGF22 binding: 0.0; F508del corr: -0.6

How did COc1cc2c(c(OC)c1OC)-c1ccc(SC)c(=O)cc1C(NC(=O)C(F)(F)F)CC2 (stereo not drawn) do in these assays?
Vif inh: -2.4; FGF22 binding: -0.2; F508del corr: 2.4

What do the screens show for `CC(=O)c1sc(NC(=O)c2ccc(C(C)(C)C)cc2)nc1C`?
Vif inh: -4.5; FGF22 binding: 40.9; F508del corr: 4.9

Results for C/C=C/c1cnc2c(c1)C(=O)N([C@H](C)CO)C[C@@H](C)[C@@H](CN(C)C(=O)c1ccc3c(c1)OCO3)O2 ?
FGF22 binding: 0.2; F508del corr: -3.3

How did Cc1ccc(S(=O)(=O)N(C)/N=C/C=C/c2ccccc2)cc1 do in these assays?
Vif inh: -3.2

How did COc1ccc2c3c(n(C)c2c1)[C@@H](CO)N(Cc1cc(F)ccc1F)CC31CCN(C(C)=O)CC1 do in these assays?
FGF22 binding: -0.2; F508del corr: -0.8

Results for Cc1ccc(C(=O)O/N=C2\CCCc3ccccc32)cc1 ?
Vif inh: 8.8

How did COc1ccc(S(=O)(=O)N[C@@H]2C=C[C@@H](CC(=O)NCCc3ccccc3)O[C@@H]2CO)cc1 do in these assays?
FGF22 binding: 0.8; F508del corr: -1.2

How did C[C@@H]1CCCCO[C@H](CN(C)S(=O)(=O)c2ccccc2)[C@@H](C)CN([C@H](C)CO)C(=O)c2cc(NC(=O)CCC(F)(F)F)ccc2O1 do in these assays?
FGF22 binding: 3.9*; F508del corr: -0.3

Results for Oc1ccc(NCc2ccc(OCc3ccccc3)cc2)cc1 ?
Vif inh: 21.6; FGF22 binding: -0.5; F508del corr: 0.3

Results for COc1cccc(-c2csc(N3CCN(C(=O)Nc4ccccc4OC)CC3)n2)c1 ?
Vif inh: 122.3*; FGF22 binding: 0.3; F508del corr: 0.3

What do the screens show for `COc1ccc(NC(=O)Nc2ccc3c(c2)CC(=O)N([C@H](C)CO)C[C@@H](C)[C@H](CN(C)C(=O)Nc2ccc(F)cc2)O3)cc1`?
FGF22 binding: -0.6; F508del corr: -5.2

What do the screens show for `O=C(O)CCn1cc(/C=C\C(=O)c2ccc(Cl)cc2)c(-c2cccc(Br)c2)n1`?
Vif inh: -9.4; F508del corr: -1.7

Results for CCC(=O)Nc1ccc2c(c1)OC[C@@H](C)N(C(=O)CC)C[C@H](C)[C@@H](OC)CN(C)C2=O ?
F508del corr: -1.2

Results for C[C@H]1CN([C@@H](C)CO)C(=O)c2cc(NC(=O)CCC(F)(F)F)ccc2O[C@H]1CN(C)S(=O)(=O)c1ccccc1 ?
FGF22 binding: 0.1; F508del corr: 1.5

Results for O=C(CCN1C(=O)c2ccccc2C1=O)N1CCN(c2ccccc2)CC1 ?
Vif inh: 16.0

How did Cc1ccc([N+](=O)[O-])cc1N do in these assays?
Vif inh: -0.1; FGF22 binding: 43.5*; F508del corr: -3.4

How did CC(C)c1cn(CC[C@@H]2CC[C@H](NC(=O)C3CC3)[C@@H](CO)O2)nn1 do in these assays?
FGF22 binding: 0.0; F508del corr: 0.4

What do the screens show for `Cc1cccc(N2CCN(C(=O)c3ccccn3)CC2C)c1` (stereo not drawn)?
Vif inh: 7.6; FGF22 binding: 43.1*; F508del corr: -1.5

What do the screens show for `O=C(CCN1CCCCC1)N[C@@H]1CC[C@@H](CCn2cc(-c3ccc(F)cc3)nn2)O[C@@H]1CO`?
FGF22 binding: -0.1; F508del corr: -2.0

Results for CC1(Cc2ccc(C(F)(F)F)nc2)C(=O)Nc2cc(-c3ccccc3Cl)ccc21 (stereo not drawn) ?
Vif inh: -7.3; FGF22 binding: 43.1*; F508del corr: 1.5

What do the screens show for `CNC[C@@H]1Oc2c(NS(=O)(=O)c3cn(C)cn3)cccc2C(=O)N([C@H](C)CO)C[C@H]1C`?
FGF22 binding: -0.2; F508del corr: 0.3
